The list is not random: actives were taken first. Their share in the collection is about 2.8%.
KDM5B inh = blocks human KDM5B histone demethylase activity | 2.6% of 220,000 active | Q9UGL1 | KDM5B demethylase, FDH-coupled NADH fluorescence (FDH is formaldehyde dehydrogenase) | AID 1347165 | Potency, µM (top dose mostly 57.7 µM), most hits filed as inhibitors; active = well fitted inhibition curve with a large enough effect; inconclusive = small, poorly fitted or top-dose-only effect; inactive = no such curve, though single readings can be large or run the other way; also: nearly all actives have a fitted effect of over 70% in size
Target sequence (Q9UGL1 whole entry, looked up): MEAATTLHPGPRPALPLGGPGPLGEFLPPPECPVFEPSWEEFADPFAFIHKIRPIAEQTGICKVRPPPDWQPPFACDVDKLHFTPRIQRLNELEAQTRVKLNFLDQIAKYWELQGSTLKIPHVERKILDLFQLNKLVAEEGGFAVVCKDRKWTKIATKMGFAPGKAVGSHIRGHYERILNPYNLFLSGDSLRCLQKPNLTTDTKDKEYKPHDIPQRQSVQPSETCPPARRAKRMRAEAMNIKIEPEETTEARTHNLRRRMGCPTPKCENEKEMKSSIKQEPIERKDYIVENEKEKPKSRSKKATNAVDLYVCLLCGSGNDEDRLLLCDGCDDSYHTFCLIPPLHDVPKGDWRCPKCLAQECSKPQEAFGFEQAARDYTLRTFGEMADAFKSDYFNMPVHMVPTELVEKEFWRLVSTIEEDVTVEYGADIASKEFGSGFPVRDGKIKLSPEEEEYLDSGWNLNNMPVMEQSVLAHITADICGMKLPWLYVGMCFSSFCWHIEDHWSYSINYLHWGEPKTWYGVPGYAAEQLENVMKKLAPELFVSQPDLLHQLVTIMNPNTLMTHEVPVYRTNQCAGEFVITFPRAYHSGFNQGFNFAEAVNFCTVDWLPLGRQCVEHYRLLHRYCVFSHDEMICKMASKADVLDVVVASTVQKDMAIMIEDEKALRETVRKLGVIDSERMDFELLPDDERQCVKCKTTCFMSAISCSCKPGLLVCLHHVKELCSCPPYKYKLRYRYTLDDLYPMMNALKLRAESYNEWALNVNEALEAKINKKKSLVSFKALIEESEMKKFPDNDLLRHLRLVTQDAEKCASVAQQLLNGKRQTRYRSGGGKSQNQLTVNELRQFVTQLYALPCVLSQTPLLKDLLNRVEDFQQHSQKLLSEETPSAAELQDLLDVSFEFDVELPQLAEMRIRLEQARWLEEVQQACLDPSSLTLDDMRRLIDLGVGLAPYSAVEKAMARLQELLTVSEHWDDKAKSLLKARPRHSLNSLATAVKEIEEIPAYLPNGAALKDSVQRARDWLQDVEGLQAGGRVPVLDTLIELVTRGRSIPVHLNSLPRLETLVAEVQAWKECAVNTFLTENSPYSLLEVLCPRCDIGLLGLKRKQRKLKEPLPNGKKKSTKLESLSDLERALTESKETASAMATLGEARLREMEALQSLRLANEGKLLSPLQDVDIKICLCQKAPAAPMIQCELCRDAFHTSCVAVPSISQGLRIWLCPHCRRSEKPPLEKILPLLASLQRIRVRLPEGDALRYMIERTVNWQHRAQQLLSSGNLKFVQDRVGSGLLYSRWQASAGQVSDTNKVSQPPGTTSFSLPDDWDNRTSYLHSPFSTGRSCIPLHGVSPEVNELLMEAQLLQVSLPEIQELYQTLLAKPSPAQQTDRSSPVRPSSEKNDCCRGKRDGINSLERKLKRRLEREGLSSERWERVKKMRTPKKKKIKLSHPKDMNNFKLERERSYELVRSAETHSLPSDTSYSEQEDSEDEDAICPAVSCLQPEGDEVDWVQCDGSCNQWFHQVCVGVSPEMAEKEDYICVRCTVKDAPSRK
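KDM5BΔAP (200 nM final) in 50 mM HEPES pH 7.5, 0.01% Tween-20 was preincubated 10 min at RT with compound over a concentration range. Substrate mix (H3K4me3 12.5 µM, α-KG 25 µM, Fe²⁺, ascorbate, NAD⁺, FDH) was added, and NADH fluorescence change over 30 min gave dose-response curves.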
IP6K1 inh = IP6K1 kinase inhibition | 0.81% of 140,000 active | activity change, % (series mostly up to about 58 µM) | IP6K1 kinase, ADP-Glo luminescence, 2 h; active compounds read low | Q92551; in the data active = activity change below about -25%
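ADP-Glo luminescence measures ADP made by human IP6K1 during a 2 h RT reaction with ATP/IP6 (mix at 1.3 mM/130 uM); top library doses 57.5 and 19.1 uM final.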
Each line names hits and unclear results; the compound was inactive in the other large screens; ! = a repeat was not active.

O=C(O)c1cc(Cl)c(Cl)[nH]1	none (no result: IP6K1 inh)
CC(C)(C)c1ccc(C(=O)NC(Nc2ccc(I)cc2)C(Cl)(Cl)Cl)cc1 (configuration not stated)	none (no result: IP6K1 inh)
Cc1nc2cnccn2c1C(=O)NCc1ccc(F)cc1F	none (no result: KDM5B inh)
Cc1ccccc1C(=O)NC1CCCN(c2nc3ncccc3o2)C1 (configuration not stated)	none
COc1ccc(CNC(=O)c2c(C)noc2-c2ccc(OC)cc2)cc1	none
CC(C)C[C@@H]1N[C@H](C(=O)N2CCOCC2)Cc2cn(CC3CC3)c3cccc1c23	KDM5B inh 35.5µM
Cc1ccc(NC(=O)c2ccc3[nH]c(C)c(C)c3c2)cc1	none (no result: IP6K1 inh)
COCCCNC(=O)CNC(=O)c1cccc(-c2ccc(SC)cc2)c1	none (no result: KDM5B inh)
CCCCCNC(=O)c1cc(-c2cccc(F)c2)nc2c1cnn2C	none (no result: KDM5B inh)
CC1CC(C)(C)C(CNC(=O)CCl)C1NC(=O)CCl (configuration not stated)	none (no result: IP6K1 inh)
COc1ccc([S+](=O)([O-])c2nnn3c2nc(N2CCC(F)CC2)c2ccccc23)cc1	KDM5B inh 79µM
Cc1cccc(C(=O)Oc2ccc(C3(c4ccc(OC(=O)c5cccc(C)c5)cc4)OC(=O)c4ccccc43)cc2)c1	none (no result: IP6K1 inh)
Cc1ccc(-c2ccc3nnc(CNC(=O)c4ccccc4)n3n2)cc1C	KDM5B inh 28µM
O=C(NCc1nnc2ccc(-c3ccc(F)cc3)nn12)c1ccc(F)cc1Cl	KDM5B inh inconclusive
Cc1noc(C)c1-c1cc2cc(CN(C)C)oc2c(-c2ccc([S+](C)(=O)[O-])cc2)n1	KDM5B inh 39.8µM
CC(NC(=O)c1ccoc1)C(=O)Nc1cccnc1N1CCCCC1 (configuration not stated)	none (no result: IP6K1 inh)
C[C@H](NC(=O)C[C@@H]1c2nc(NC(=O)c3ccc(F)cc3)sc2C[C@@H]2[C@](C)(CO)[C@H](O)CC[C@]21C)c1ccccc1	KDM5B inh 32µM
Cc1nc2scc(CC(=O)Nc3ccc(F)cc3)n2c(=O)c1-c1cc(C)n(-c2ccccc2F)n1	KDM5B inh inconclusive
CCc1cccc2c(C(CC(=O)NCc3ccco3)c3ccc(C)cc3)c[nH]c12 (configuration not stated)	KDM5B inh 28.2µM
Clc1cccc(Nc2nc(-c3ccncc3)nc3ccccc23)c1	none (no result: IP6K1 inh)
COc1ccc(CCc2nc3nccc(-c4ccccn4)n3n2)cc1	none
COCC(=O)N[C@H]1C[C@@H](CO)N(Cc2cccc(F)c2F)C1	none
Cn1ncc2c(C(=O)NCC(F)F)cc(-c3ccccc3F)nc21	none (no result: KDM5B inh)
COc1ccc(CNC(=O)C2CCCN(c3nccc(Nc4ccc(OC)cc4)n3)C2)cc1 (configuration not stated)	none (no result: KDM5B inh)
O=C(NCc1nnc2c(-c3nc(C4CC4)no3)cccn12)c1cccc(Cl)c1	KDM5B inh 28µM
CCOc1cccc(-c2noc(-c3nnn4c3COC(c3ccc(F)cc3)C4)n2)c1 (configuration not stated)	KDM5B inh inconclusive
O=C(CC1CNCCO1)N1CCc2nc(-c3ccc(Cl)cc3)[nH]c2C1 (configuration not stated)	KDM5B inh 25µM
COc1ccccc1CC(=O)NC(C)C(=O)N1CCN(c2ccccn2)CC1 (configuration not stated)	KDM5B inh 28.2µM
CNC(=O)c1cc(C2CC2)nc2c1c(C1CCN([S+](=O)([O-])c3cccc(C(F)(F)F)c3)C1)nn2C (configuration not stated)	none (no result: KDM5B inh)
COc1cccc(CNC(=O)C2CCc3nnc(-c4cccc(C(F)(F)F)c4)n32)c1 (configuration not stated)	none (no result: KDM5B inh)
O=C(NCCc1ccccn1)c1cccnc1OC1CCNCC1	KDM5B inh 28.2µM
Cn1c(=O)c2ccnn2c2ccc(C(=O)Nc3ccc(N4CCOCC4)cc3)cc21	none
O=C(NC1CCCN(c2ccc3nnc(-c4ccccc4)n3n2)C1)c1ccccn1 (configuration not stated)	none (no result: KDM5B inh)
Cc1ccc(C)c(N2CCN(c3nc4c(S(=O)(=O)c5ccccc5)nnn4c4ccc(Cl)cc34)CC2)c1	none
Cc1noc(-c2cccs2)c1C(=O)NC1CCc2ccccc21 (configuration not stated)	KDM5B inh 28µM
O=C(Cc1cccc(Cl)c1)NC1CCCN(c2ccnc3ccnn23)C1 (configuration not stated)	none (no result: KDM5B inh)
COc1cccc([S+](=O)([O-])N2CCCC(c3nnc4n3C(C(=O)O)CC4)C2)c1 (configuration not stated)	none
C=Cc1c(C)n[nH]c1C	none (no result: IP6K1 inh)
COc1ncccc1-c1cnc2[nH]cc(CC(=O)NCc3ccco3)c2c1	KDM5B inh 35.5µM
Cc1nc2scc(CC(=O)NCc3ccco3)n2c(=O)c1-c1cc(C)n(-c2ccccc2F)n1	KDM5B inh 28.2µM
Cc1ccc(C(=O)NC2CCN(c3cc(-c4cccs4)[nH]n3)CC2)cc1F	KDM5B inh inconclusive
O=C(O)C(Br)Cc1ccc(Cl)cc1 (configuration not stated)	none (no result: IP6K1 inh)
O=C(N[C@H]1CCN2C(=O)c3cc(-c4ccc(Cl)cc4)ccc3NC(=O)[C@H]12)c1cccs1	KDM5B inh 31.6µM
O=C(COc1ccccc1)N1CCNc2cnc(Nc3cccc(F)c3)nc2C1	KDM5B inh 35.5µM
COc1cc(C(=O)/C=C/c2ccc(SC)cc2)ccc1O	none (no result: IP6K1 inh)
COCc1ccc2c(c1)c(OC(C)(C)C(N)=O)nn2CCC(C)C	KDM5B inh 31.6µM
C[S+](=O)([O-])c1ccc(-c2nc(C(=O)NCCc3ccc(Cl)cc3)n3ccncc23)cc1	KDM5B inh 79.4µM
Cc1ccc(NC(=O)N2Cc3[nH]cnc3C[C@H]2c2nc(-c3ccc4ccccc4c3)no2)cc1	KDM5B inh 22µM
Nc1[nH]n(-c2ccccc2)c(=O)c1N=Nc1ccccc1	none (no result: IP6K1 inh)
C=CCNC(=O)c1ccn2nccc2c1	none
CCN(CC)C(=O)Cn1ncc2c([nH]c3ccccc32)c1=O	KDM5B inh inconclusive
O=C(NCc1nnc2c(-c3nc(C4CC4)no3)cccn12)c1cccc2[nH]ccc12	none
O=C(CCCc1nc2ccccc2[nH]1)N1CCc2c(nc3cc(-c4ccccc4)[nH]n3c2=O)C1	KDM5B inh 31.6µM
Cc1ccc2c(c1)NC(SCC(=O)Nc1cccc(C(F)(F)F)c1)=NS2(=O)=O	none (no result: IP6K1 inh)
COc1cccc(/C=C(\C#N)C(=O)Nc2ccccc2C(=O)O)c1OC	none (no result: IP6K1 inh)
CC(C)C(=O)NC1CCCN(C(=O)c2cc(=O)[nH]c3ccccc23)C1 (configuration not stated)	none (no result: IP6K1 inh)
CCCc1nnc(C[C@@H]2C[C@@H](C(C)C)[C@H](CN3CCN(C(C)=O)CC3)C=C2C)o1	none
Cc1ccc(-c2cc3c(=O)n(CCNC(=O)c4ccc(Cl)cc4)ccn3n2)c(C)c1	none
Cc1ccc(C(=O)N2CCCC2C(=O)N2CCC(N3Cc4ccccc4C3=O)CC2)cc1 (configuration not stated)	none (no result: KDM5B inh)
COCCN(C)C[C@@H]1CN(C(=O)c2cnc(SC)nc2)C[C@@H]1CO	none
Cc1nc(-c2cn(C3CCCN(C(=O)c4cc5ccccc5[nH]4)C3)nn2)no1 (configuration not stated)	KDM5B inh inconclusive
O=C(c1ccn[nH]1)N1CC=C(c2cnc3cnc(-c4ccccc4)cn23)CC1	KDM5B inh inconclusive
CN(C)C[C@@H]1CN(c2ccccn2)C[C@H]1NC(=O)CCn1cccn1	KDM5B inh inconclusive
O=C(c1cccc2[nH]ccc12)N1CCC(n2cc(-c3nc(-c4ccccc4)no3)nn2)CC1	KDM5B inh 28.2µM
Cc1ccc(-c2ccc3nnc(CNC(=O)c4ccc(F)cc4)n3n2)cc1	KDM5B inh 25.1µM
O=C(c1ccc(-c2ccco2)cc1)N1CCOc2ccc(CN3CCN(c4ccccn4)CC3)cc2C1	KDM5B inh 28µM
CC(C)(C)c1nc(C(=O)NCc2cccnc2)n2ccccc12	KDM5B inh 100µM

Screening results (PubChem BioAssay)
